In the supplement of paper PMC3898565:
Where “and” joins values, the source holds several entries; their conditions need not be identical. Equal values may be shown once. ± gives the uncertainty stated by the source.

tested on: U87; experiment: cell viability relative to vehicle control; higher = less growth inhibition (less active); details: 10 µM; 72 h
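Note: viable cell number estimated from Alamar Blue fluorescence read at 560/90, part of a single-dose primary screen of an FDA-approved drug library.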

SMILES | cell viability
COCCCOc1ccnc(C[S+]([O-])c2nc3ccccc3[nH]2)c1C (stereo not drawn) | 108.6 ± 0.87%
COc1cc2nc(N(C)CCCNC(=O)C3CCCO3)nc(N)c2cc1OC (stereo not drawn) | 101 ± 1.4%
Nc1nc2ccc(Cl)cc2c2nc(-c3ccco3)nn12 | 93.4 ± 5.3%
Cc1nc2n(c(=O)c1CCN1CCC(c3noc4cc(F)ccc34)CC1)CCCC2 | 108 ± 1.7%
COc1ccc2[nH]c([S+]([O-])Cc3ncc(C)c(OC)c3C)nc2c1 (stereo not drawn) | 105% and 106%
Nc1ccn([C@H]2CC[C@@H](CO)O2)c(=O)n1 | 100 ± 2.5%
CNS(=O)(=O)Cc1ccc2[nH]cc(CCN(C)C)c2c1 | 101 ± 1.5%
Cc1cccc(C)c1NC(=O)C1CCCCN1C (stereo not drawn) | 106 ± 0.63%
C[C@H]1C[C@H]2[C@@H]3CCC4=CC(=O)C=C[C@]4(C)[C@@]3(Cl)[C@@H](O)C[C@]2(C)[C@@]1(O)C(=O)CO [Beclomethasone] | 106 ± 1.5%
CO[C@H]1/C=C/O[C@@]2(C)Oc3c(C)c(O)c4c(c3C2=O)C2=NC3(CCN(CC(C)C)CC3)NC2=C(NC(=O)/C(C)=C\C=C\[C@H](C)[C@H](O)[C@@H](C)[C@@H](O)[C@@H](C)[C@H](OC(C)=O)[C@@H]1C)C4=O | 104 ± 2.1%
O=C(O[C@H]1[C@H](Oc2ccccc2COC(=O)C2(O)C=CCCC2=O)O[C@H](CO)[C@@H](O)[C@@H]1O)c1ccccc1 (stereo partly drawn) | 104 ± 2.2%
CCOC(=O)C1=C(C)NC(C)=C(C(=O)OCC)C1c1ccccc1/C=C/C(=O)OC(C)(C)C | 98.85 ± 0.96%
OCc1cccnc1 | 108 ± 1.5%
Cc1[nH]cnc1CN1CCc2c(c3ccccc3n2C)C1=O | 93.5 ± 2.2%
O=C(CCCN1CC=C(n2c(=O)[nH]c3ccccc32)CC1)c1ccc(F)cc1 | 106 ± 1.7%
CC(Cc1ccccc1)(NC(=O)CN)c1ccccc1 (racemic) | 93.1 ± 3.1%
COc1cc([C@@H]2c3cc4c(cc3[C@@H](O[C@@H]3O[C@@H]5CO[C@@H](C)O[C@H]5[C@H](O)[C@H]3O)[C@H]3COC(=O)[C@H]23)OCO4)cc(OC)c1O [Etoposide] | 70.5 ± 4.8%
CC(C)OC(=O)CCC/C=C\C[C@@H]1[C@@H](CC[C@@H](O)CCc2ccccc2)[C@H](O)C[C@@H]1O | 106 ± 4.2%
CCCCCCNC(=O)n1cc(F)c(=O)[nH]c1=O | 55.1 ± 2.6%
COC(=O)C1=C(C)NC(C)=C(C(=O)OC(C)C)C1c1cccc2nonc12 (stereo not drawn) | 104.2 ± 0.44%
C#C[C@]1(O)CC[C@H]2[C@@H]3[C@H](C)CC4=C(CCC(=O)C4)[C@H]3CC[C@@]21C | 106 ± 2.1%
CC(C)(C)NC(=O)[C@@H]1CN(Cc2cccnc2)CCN1C[C@@H](O)C[C@@H](Cc1ccccc1)C(=O)N[C@H]1c2ccccc2C[C@H]1O | 105.6 ± 0.74%
CN(CCO)CC(O)Cn1cnc2c1c(=O)n(C)c(=O)n2C (stereo not drawn) | 104.3 ± 0.69%
